HT1080NT lethal: kills 2HG-producing HT-1080-NT fibrosarcoma cells | Potency, µM (highest dose often 46.1 µM), for inactives: at the top dose activity, negative = less viability, actives largely listed as cytotoxic | HT-1080-NT fibrosarcoma viability, CellTiter-Glo ATP luminescence, 48 h | hit rate 1.6% among 360,000 | AID 686970;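 further: NT is the 2HG producing partner of a matched IDH1 knockdown line; 0% = DMSO-treated cells and -100% = media-only wells without cells; nearly all actives have a fitted effect of over 55% in size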
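Fibrosarcoma NT cells, 750 per well in 5% FBS RPMI, were exposed to compound for 48 hours. Viability: CellTiter-Glo luminescence.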
TDP1 cell noCPT: qHTS for Inhibitors of human tyrosyl-DNA phosphodiesterase 1 (TDP1): qHTS in cells in absence of CPT | DT40 Tdp1-/- hTDP1 cells, no CPT, ATP luminescence, 48 h | Potency, µM (top dose mostly 46.2 µM), for the others: top-dose activity change, negative = growth inhibition, most hits filed as inhibitors | hit rate 15% among 420,000; further: nearly all actives have a fitted effect of over 55% in size
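Camptothecin absent (DMSO only). Human TDP1-complemented DT40 knockout cells, 400 cells/well, 37 °C for minimum 48 hr; ATP measured via CellTiter-Glo, 30 min dark incubation, luminescence.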
HT1080 IDH1KD tx: kills HT-1080 cells with IDH1 knockdown; hit rate 2% among 360,000; Potency, µM (top dose mostly 46.1 µM), for inactives: at the highest dose activity, negative = toxicity, usual class: cytotoxic; HT-1080 IDH1 knockdown viability, ATP luminescence, 48 h;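 further: 0% = DMSO wells and -100% = cell-free medium wells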
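Cytotoxicity counter-line: IDH1KD HT-1080, 48 h, CellTiter-Glo. Curves classed by r2, magnitude and activity.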
KB-V1 cytotox: KB-V1 MDR subline cytotoxicity. KB-V1 MDR cells viability, CellTiter-Glo, 72 h. hit rate 3.4% among 400,000. Potency, µM (top dose mostly 46.1 µM), usual class: cytotoxic. AID 1347076; further: nearly all actives have a fitted effect of over 60% in size
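Cytotoxicity toward P-gp-expressing KB-V1 cells was determined as loss of CellTiter-Glo luminescence after 72 h at 37 degrees C. Compounds were tested in quantitative HTS format across a concentration range, with curves fitted to normalized data.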
TDP1 cell CPT: growth inhibition of DT40 Tdp1-/-;hTDP1 cells with camptothecin (screen for TDP1 inhibitors). hit rate 12% among 420,000. chicken DT40 Tdp1-/-;hTDP1 cells + 20 nM CPT, ATP luminescence, 48 h. Potency, µM (titrated, usually from 46.2 µM), without a hit: at the highest dose activity change, negative = growth inhibition, most hits filed as inhibitors; further: nearly all actives have a fitted effect of over 55% in size
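Chicken DT40 Tdp1-/- cells stably complemented with human TDP1 were seeded at 400 cells/well in medium containing 20 nM camptothecin, exposed to pin-transferred compounds, and grown at 37 °C for at least 48 hr. Viability was read as ATP luminescence.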
KB-3-1 cytotox: kills parental KB-3-1 adenocarcinoma cells; hit rate 1.4% among 400,000; Potency, µM (doses to about 46.1 µM), usual class: cytotoxic; KB-3-1 viability, CellTiter-Glo ATP luminescence, 72 h; further: nearly all actives have a fitted effect of over 60% in size
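Using CellTiter-Glo luminescence, growth of non-resistant KB-3-1 adenocarcinoma cells is assessed 72 h after pin-tool compound addition at 37 °C. Normalized responses across the concentration series yield fitted curves.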
* = called active by the depositor; ! = not active in a repeat; [ ] = another dose, or the depositor's remark. This is a sample that favours compounds with a hit; in the whole collection about 19% have one here. The call rests on the fitted dose curve; in most records, active means well fitted curve in the direction sought with a large enough effect; inconclusive means small, poorly fitted or top-dose-only effect, or another doubt; inactive means no such curve, though single readings can be large; an effect the other way counts as inactive or inconclusive. Unless noted, on the % scale 0 is the no-effect control and ±100 the full control effect; potency means the concentration at half of the fitted maximal effect.

Results for CCOc1cc2c(cc1OCC)-n1cccc1C(c1cccc(OCC)c1O)NC2 (stereo unspecified) ?
HT1080NT lethal: -25%; TDP1 cell noCPT: 16µM*; HT1080 IDH1KD tx: inconclusive; KB-V1 cytotox: inactive; TDP1 cell CPT: inconclusive; KB-3-1 cytotox: inactive

How did COc1ccc(-n2c(/C=C/c3ccc(O)c(OC)c3)nc3ccccc3c2=O)cc1 do in these assays?
HT1080NT lethal: inconclusive; TDP1 cell noCPT: 26µM*; HT1080 IDH1KD tx: inconclusive; KB-V1 cytotox: inactive; TDP1 cell CPT: 21µM*; KB-3-1 cytotox: inactive

Results for C[C@H]1COc2cc(N3CCN(C)CC3)ccc2S(=O)(=O)N1 ?
HT1080NT lethal: 15%; TDP1 cell noCPT: -13%; HT1080 IDH1KD tx: 3%; KB-V1 cytotox: inactive; TDP1 cell CPT: 1%; KB-3-1 cytotox: inactive

Results for COP(=O)(OC)c1nc(-c2ccccc2)oc1NCc1ccccc1 ?
HT1080NT lethal: -12%; TDP1 cell noCPT: inconclusive; HT1080 IDH1KD tx: -9%; KB-V1 cytotox: inactive; TDP1 cell CPT: -12%; KB-3-1 cytotox: inactive

What do the screens show for `Cc1ncc(CO)c(CN)c1O`?
TDP1 cell noCPT: -24%; TDP1 cell CPT: inconclusive

What do the screens show for `CC1(CCO)C(=O)NC(=S)NC1=O`?
HT1080NT lethal: 0%; TDP1 cell noCPT: -14%; HT1080 IDH1KD tx: -3%; KB-V1 cytotox: inactive; TDP1 cell CPT: 2%; KB-3-1 cytotox: inactive

How did CC(=NCCN1CCCCC1)c1c(O)n(-c2ccc(Cl)cc2)c(=O)[nH]c1=O do in these assays?
HT1080NT lethal: 5%; TDP1 cell noCPT: -3%; HT1080 IDH1KD tx: 4%; KB-V1 cytotox: inactive; TDP1 cell CPT: 1%; KB-3-1 cytotox: inactive

What do the screens show for `CC(Oc1ccc(Cl)cc1Cl)c1nc(-c2ccc(NC(=O)c3ccncc3)cc2)no1` (stereo unspecified)?
HT1080NT lethal: -25%[9.24 µM]; TDP1 cell noCPT: 8.2µM*; HT1080 IDH1KD tx: inconclusive; KB-V1 cytotox: inconclusive; TDP1 cell CPT: 15µM*; KB-3-1 cytotox: inconclusive

What do the screens show for `CCc1ccc(-n2nc(C)c3c2NC(=O)CSC3c2ccc(OC)cc2OC)cc1` (stereo unspecified)?
TDP1 cell noCPT: 23µM*; KB-V1 cytotox: inactive; TDP1 cell CPT: 18µM*; KB-3-1 cytotox: inconclusive

Results for CC(=O)OC1(c2ccccc2)CCN(C)C(C)C1C (stereo unspecified) ?
HT1080NT lethal: 3%; TDP1 cell noCPT: -6%; HT1080 IDH1KD tx: 4%; KB-V1 cytotox: inactive; TDP1 cell CPT: -1%; KB-3-1 cytotox: inactive

How did COc1ccc2nc(NC(=O)CCc3nc(C4=CCN(C)CC4)no3)sc2c1 do in these assays?
HT1080NT lethal: 13%; TDP1 cell noCPT: -26%; HT1080 IDH1KD tx: 6%; KB-V1 cytotox: inactive; TDP1 cell CPT: -24%; KB-3-1 cytotox: inactive

How did COc1cc(/C=C2/C(=O)NC(=O)N(c3ccccc3)C2=O)ccc1O do in these assays?
HT1080NT lethal: 1%; TDP1 cell noCPT: -19%; HT1080 IDH1KD tx: -7%; KB-V1 cytotox: inactive; TDP1 cell CPT: -5%; KB-3-1 cytotox: inactive

What do the screens show for `O=c1cccc2n1CC1CC2CN2CCCCC12` (stereo unspecified)?
TDP1 cell noCPT: 16%; TDP1 cell CPT: 4%

What do the screens show for `COc1ccc2c3c([nH]c2c1)C(C)=NCC3`?
HT1080NT lethal: 25%; TDP1 cell noCPT: 18µM*!; HT1080 IDH1KD tx: 10%; KB-V1 cytotox: inactive; TDP1 cell CPT: inconclusive; KB-3-1 cytotox: inactive

What do the screens show for `CN(Cc1ccc(OC(F)F)cc1)C(=O)c1ccccc1Sc1ccccc1C#N`?
HT1080NT lethal: -5%; TDP1 cell noCPT: inconclusive; HT1080 IDH1KD tx: -1%; KB-V1 cytotox: inconclusive; TDP1 cell CPT: inconclusive; KB-3-1 cytotox: inactive

What do the screens show for `CCCOP(=O)(c1ccccc1)c1ccccc1`?
HT1080NT lethal: inconclusive; TDP1 cell noCPT: inconclusive; HT1080 IDH1KD tx: inconclusive; KB-V1 cytotox: inactive; TDP1 cell CPT: 21µM*; KB-3-1 cytotox: inactive

How did CN[C@@H]1C[C@@H](c2ccc(Cl)c(Cl)c2)c2ccccc21 do in these assays?
TDP1 cell noCPT: 12µM*; TDP1 cell CPT: 24µM*

Results for COc1cccc(C(c2nnnn2Cc2ccccc2)N2CCC3(CC2)C(=O)NCN3c2ccccc2)c1OC (stereo unspecified) ?
HT1080NT lethal: inconclusive; TDP1 cell noCPT: inconclusive; HT1080 IDH1KD tx: inconclusive; KB-V1 cytotox: inactive; TDP1 cell CPT: inconclusive; KB-3-1 cytotox: inactive

What do the screens show for `COc1nc(C)nc(Cl)c1NC1=NCCN1`?
HT1080NT lethal: inconclusive; TDP1 cell noCPT: 5%; HT1080 IDH1KD tx: 0%; KB-V1 cytotox: inactive; TDP1 cell CPT: 5%; KB-3-1 cytotox: inactive

Results for CCOC(=O)/C=C(C)/C=C/C[C@@H](C)CCCC(C)C ?
TDP1 cell noCPT: 5%; TDP1 cell CPT: -8%

What do the screens show for `CCCNC(=O)c1cc2c(c(-c3cccc(-c4cc5ccccc5o4)c3)n1)[C@@H](CCO)N(C(=O)NC(C)C)C2`?
HT1080NT lethal: inconclusive; TDP1 cell noCPT: inconclusive; HT1080 IDH1KD tx: inconclusive; KB-V1 cytotox: 18µM*; TDP1 cell CPT: inconclusive; KB-3-1 cytotox: inconclusive

Results for COc1ccc(NC(=O)CCn2cnc3onc(-c4ccc(F)cc4)c3c2=O)cc1OC ?
TDP1 cell noCPT: 2.9µM*; KB-V1 cytotox: inactive; TDP1 cell CPT: 2.9µM*; KB-3-1 cytotox: inactive

Source: PubChem (National Center for Advancing Translational Sciences (NCATS))
